An excerpt weighted towards active compounds, which were near 4% of everything screened.
HIF-2a block – inhibitors of HIF-2a; 786-0 RCC cells HIF-2a reporter, luciferase luminescence, overnight; inhibition, % at 18.8 µM; 360,000 tested, 0.72% active; AID 624352;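 active means inhibition of the luminescence signal of 40% or more relative to plate controls, in a single-dose primary screen at 18.75 µM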
TWEAK-Fn14 inh – inhibitors of TWEAK-Fn14 interaction signaling; TWEAK-stimulated Fn14 reporter cells, luciferase luminescence, 8 h; inhibition, % at 10 µM; 360,000 tested, 2% active; in the data active means inhibition above about 50%
Peg3 promoter – inhibitors of Peg3 promoter; HeLa PEG-Prom luciferase reporter, luminescence, overnight; inhibition, % at 20 µM; 360,000 tested, 1.7% active; AID 588405;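 active means inhibition of at least 50% at 20 µM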
CF NFkB inh – inhibitors of cystic fibrosis induced NF-kB; KKLEB NF-kB-GFP reporter, PAF-induced, GFP fluorescence overnight; inhibition, % at 5 µM; 360,000 tested, 0.86% active;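 active means at least 50% inhibition at 5 µM, scaled per plate between neutral and stimulator controls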;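 further: PAF is a Pseudomonas aeruginosa culture filtrate used as stimulus; plate controls were PAF-stimulated DMSO wells for no effect and unstimulated DMSO wells for full effect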
KKLEB tox – CF airway cell cytotoxicity counter-screen. KKLEB CF airway cells viability, ATPlite luminescence, overnight; hits give low values; cells stimulated with P. aeruginosa culture filtrate. activity change (cytotoxicity), % at 5 µM. 360,000 tested, 0.36% active. AID 602141;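 active means corrected activity change at or below -50% at 5 µM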
TROY NFkB inh – TROY signaling inhibition; Q293 LMP1-TROYcd NF-kB luciferase reporter, 4 h; inhibition, % at 10 µM; 360,000 tested, 0.98% active;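 active means compounds whose plate-normalised and pattern-corrected inhibition of the luciferase reporter signal at the single screening dose is 50% or more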
HIF-2a conf – confirmation of HIF-2a inhibitors; shares compounds with HIF-2a block; 786-0 RCC cells, HIF-2a luciferase reporter luminescence, overnight; inhibition, % at 18.8 µM; 1,800 tested, 56% active; AID 651580;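 active means mean inhibition across four replicates of at least 40 percent at the single tested concentration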
HIF-1a counter – inhibits HIF-1a reporter, a counter-screen for HIF-2a inhibitors; 1,800 tested, 72% active; shares compounds with HIF-2a block; inhibition, % at 18.8 µM; AID 651589; MiaPaCa-2 HIF-1a luciferase reporter, desferoxamine, overnight;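 active means mean inhibition of the reporter signal across four replicates at the single tested dose of 50% or more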
Starred values were filed as active, the others as inactive; x = no result given.

SMILES | HIF-2a block | TWEAK-Fn14 inh | Peg3 promoter | CF NFkB inh | KKLEB tox | TROY NFkB inh | HIF-2a conf | HIF-1a counter
Cc1cc(C)c(C#N)c(SCc2nnc(-c3ccccc3)o2)n1 | 66.6* | 99.9* | 38.4 | 7.7 | -17.8 | 89.6* | 75.8* | 82.0*
CCO[C@@H]1OC(C(=O)N2CCOCC2)=C[C@H](C(C)(C)C)[C@H]1CCCO | 4.0 | -4.4 | 1.0 | 1.0 | 2.4 | 15.0 | x | x
CCc1ccc(-c2nc(CS(=O)CC(=O)NCc3ccccc3)c(C)o2)cc1 (configuration not stated) | 50.2* | 57.4* | 52.6* | -3.2 | 0.0 | 20.6 | 44.8* | 55.1*
CN(C)c1ncnc2c1ncn2C1CCCO1 (configuration not stated) | 5.9 | 3.8 | 11.2 | -6.2 | 5.0 | 2.8 | x | x
CCCCOc1ccc(C(=O)C(CN2CCOCC2)c2ccccc2)cc1 (configuration not stated) | 86.9* | 31.2 | 96.5* | -18.1 | -37.7 | 3.4 | 25.4 | 104.8*
CCn1cnc2cc(NCc3ccc(C)cc3)ccc21 | -194.9 | -11.2 | -329.3 | 9.7 | -6.3 | -66.0 | x | x
O=C(c1cc(C2CC2)nc2ccc(Br)cc12)N1N=C(C(F)F)CC1(O)C(F)F (configuration not stated) | 57.2* | 19.7 | 59.8* | 13.0 | -14.4 | 54.4* | 35.1 | 65.3*
Nc1nc2cc(S(=O)(=O)NC3=NCCCCC3)ccc2s1 | 40.6* | -11.5 | 9.4 | -11.1 | -4.5 | -3.3 | -7.2 | -8.2
COc1ccc(NC(=O)Cn2nnc(-c3ccccc3)c2COc2ccc(C(C)=O)cc2)cn1 | 4.2 | 4.0 | -5.8 | -11.9 | -29.2 | -2.6 | x | x
COc1ccc(N2CCCC2=O)cc1S(=O)(=O)N1CCOCC1 | 6.5 | 11.6 | 11.8 | -4.1 | -2.5 | 7.9 | x | x
O=C(c1ccccc1)N1CCSc2sccc2C1=O | 65.3* | -3.6 | 26.5 | 22.3 | -11.5 | -39.9 | 71.1* | -16.2
O=C(/C=C/c1ccc(S(=O)(=O)NCc2ccco2)cc1)NCc1ccccc1Cl | 41.9* | 20.9 | 7.3 | -9.1 | -9.9 | -4.0 | -1.9 | 15.0
COc1cccc(CN(C(=O)c2ccccc2Cl)C2CCS(=O)(=O)C2)c1 (configuration not stated) | 10.3 | 3.5 | 5.6 | 19.5 | 3.3 | 9.8 | x | x
CCOC(=O)COc1ccc(S(=O)(=O)Nc2cccc(SC)c2)cc1 | 50.2* | 0.5 | 0.7 | 4.1 | -2.9 | 4.1 | 18.1 | -0.8
COc1ccc(-c2csc3ncn(-c4cccc(C)c4)c(=O)c23)cc1OC | 41.2* | -13.4 | 32.1 | 10.2 | -4.3 | -3.9 | 2.0 | 2.4
CCN(CC)CCN1CNC(=S)NC1 | 0.8 | -16.6 | -4.6 | -1.3 | 0.7 | -2.1 | x | x
N#Cc1c(N)n(C2CCCCC2)c2nc3ccccc3nc12 | 41.7* | 37.0 | 39.3 | 16.8 | -20.6 | 71.7* | 16.5 | 76.9*
Cc1ccccc1Oc1ccc(NC(=O)C2CC=CCC2C(=O)O)cc1 (configuration not stated) | 13.5 | 7.3 | 24.5 | -5.0 | -1.0 | -2.8 | x | x
CC(C)Cc1ccc(CN2CCCC(NC(=O)CCN3CCCCC3=O)C2)cc1 (configuration not stated) | -2.0 | -4.5 | -18.4 | -15.6 | 10.3 | 2.7 | x | x
CCC(C(=O)NC(C)(C)C)n1c(-c2ccc(C)cc2)nc2ccccc21 (configuration not stated) | -12.4 | x | x | x | x | x | x | x
CCCn1cnc2cc(NCc3ccc(Br)cc3)ccc21 | -291.6 | 19.4 | -234.1 | 3.7 | -0.1 | 38.5 | x | x
CCNC(=O)CC1C(=O)N(C)C(=S)N1NC(=O)c1ccc(Cl)cc1 (configuration not stated) | 9.4 | 24.5 | 2.6 | 4.3 | -3.7 | 17.8 | x | x
Cc1nc2cc(-c3ccccc3)nn2c(C)c1CCC(=O)NCc1ccco1 | 68.9* | 28.6 | -59.1 | 1.6 | 0.2 | -6.1 | 79.3* | 37.3

Bioassay records from PubChem.
